Out of some 190,000 compounds screened, about 1,300 (0.68%) were called active. Cut-off read from the data, not from the text of the source: active = inhibition above about 50%; inactive = the rest. Only a selection was taken, and actives are over-represented in it overall.

This assay deals with Mannose-6-phosphate isomerase (Homo sapiens) (UniProt P34949). In words: human PMI inhibitors, high substrate, primary screen, biochemical, fluorescence intensity, high mannose 6-phosphate (AID 1220). To be noted: recombinant PMI enzyme, coupled fluorescence intensity; at 20 µM; stronger effect = higher value.
Mannose-6-phosphate isomerase (Homo sapiens), sequence (P34949 whole entry, looked up): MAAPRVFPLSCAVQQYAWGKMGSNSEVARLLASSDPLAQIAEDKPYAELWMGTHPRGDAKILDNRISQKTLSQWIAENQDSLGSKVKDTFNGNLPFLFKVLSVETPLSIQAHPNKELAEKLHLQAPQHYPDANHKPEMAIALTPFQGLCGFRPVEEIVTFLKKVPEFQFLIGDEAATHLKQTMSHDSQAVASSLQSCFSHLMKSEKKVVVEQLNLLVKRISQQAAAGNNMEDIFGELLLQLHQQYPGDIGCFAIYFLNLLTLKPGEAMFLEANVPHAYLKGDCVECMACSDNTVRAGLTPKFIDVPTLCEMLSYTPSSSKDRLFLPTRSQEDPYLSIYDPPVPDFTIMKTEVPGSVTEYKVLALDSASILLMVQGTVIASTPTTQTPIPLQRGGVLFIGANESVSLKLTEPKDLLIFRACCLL
One may read the inhibition as the drop in the measured response relative to a control, in per cent. In the case of `CCN(CC)c1ccc(/C=N/N2C(=O)c3ccccc3C2=O)c(O)c1`, the inhibition is -18.7% (inactive).

As for `CC(=O)c1c(C(C)=O)c(C)n(-c2cccc3cccnc23)c1C`, the inhibition was -2.3% (inactive).

On to `Cc1ccc2cccc(Oc3ccc([N+](=O)[O-])cc3[N+](=O)[O-])c2n1`, for which the inhibition is 23.3% (inactive).

`CCOC(=O)C1CCCN(C(=O)Nc2cccc(Cl)c2)C1` (configuration not stated): the inhibition is 2.6% (inactive).

Turning to `COC(=O)c1nc2nc(C)cc(=O)n2[nH]1`, the inhibition is 3.3% (inactive).

Turning to `NS(=O)(=O)c1cccc(NC(=O)CN2CCN(Cc3ccc4c(c3)OCO4)CC2)c1`, the inhibition is 10% (inactive).

Consider `O=c1oc(-c2ccccc2NS(=O)(=O)c2ccccc2)nc2ccccc12`, for which the inhibition was -2.5% (inactive).

As to `C#CCOC(=O)Nc1cccn(Cc2c(Cl)cccc2Cl)c1=O`, the inhibition is -71% (inactive).

Regarding `O=c1cc(CO)oc(C(Nc2cccc(C(F)(F)F)c2)c2ccccn2)c1O` (configuration not stated), the inhibition is 43.6% (inactive).

For the compound `N#CC1=C(N)C2=C(N3CCCCC3)CCCC2C1(C#N)C#N` (configuration not stated), the inhibition was 11.7% (inactive).

In the case of `CC(/C=N/NC(=O)CSc1nnc(SCc2ccccc2)s1)=C\c1ccco1`, the inhibition was 54.7% (active).

For the compound `CN1C(=O)CC(Nc2cccc3cccc(N)c23)C1=O` (configuration not stated), the inhibition is 49.7% (inactive).

On to `O=S(=O)(NCc1ccccc1)c1cccc(S(=O)(=O)N2CCOCC2)c1`, for which the inhibition was 4.1% (inactive).

Consider `COC1CCCN(Cc2cn(C)nc2-c2ccc(Oc3ccccc3)cc2)C1` (configuration not stated), for which the inhibition is 8.1% (inactive).

`COc1cccc(C2CC(=O)N3CN(c4ccccc4F)CSC3=C2C#N)c1` (configuration not stated): the inhibition was -11.4% (inactive).

Turning to `Cc1ccc2cc(CCNC(=O)Cc3cccs3)c(=O)[nH]c2c1`, the inhibition is -0.6% (inactive).

As to `O=C1c2ccccc2C(=O)N1c1cccc2cccnc12`, the inhibition is -2.2% (inactive).

In the case of `CCC(CC)c1nnc(NC(=O)c2c(C)nn(Cc3ccccc3Cl)c2C)s1`, the inhibition was 3% (inactive).

In the case of `O=C(O)CCC(=O)Nc1ccc(C(=O)OCC(=O)c2ccc(Cl)cc2Cl)cc1`, the inhibition was 6.3% (inactive).

For the compound `CC(C)C(=O)N1c2ccccc2NC2=C(C(=O)CCC2)C1c1ccc(N(C)C)cc1` (configuration not stated), the inhibition was 60.7% (active).

For `COc1ccc(C(CNC(=O)CCOc2ccccc2)N(C)C)cc1` (configuration not stated), the inhibition is -3.8% (inactive).

On to `COc1cc(/C=C(\C#N)c2nc3ccc(C)cc3[nH]2)cc([N+](=O)[O-])c1O`, for which the inhibition is 64.5% (active).

`CCc1sc(C(=O)NCCc2ccc(S(N)(=O)=O)cc2)cc1Br`: the inhibition was 7.3% (inactive).

Consider `Oc1c(C2=NCCNC(C(F)(F)F)=C2)ccc2ccccc12`, for which the inhibition is 54.4% (active).

Regarding `Oc1cccc(/C=N/Nc2cc(N3CCCC3)nc(N3CCCC3)n2)c1`, the inhibition was 59.8% (active).

As for `O=C(Nc1ccc(N=Nc2ccccc2)c(NC(=O)C2CCCO2)c1)C1CCCO1` (configuration not stated), the inhibition was 9% (inactive).

As to `CN1C=CC2=C(C#N)C(N)C(C#N)(C#N)[C@H](c3ccccc3)[C@H]2C1` (some centres not stated), the inhibition was 61% (active).

For `COc1ccc(NC2=C(Cl)C(=O)N(CCc3ccccc3)C2=O)cc1`, the inhibition is 4.8% (inactive).

On to `O=C(c1cncc(Br)c1)N1CCN(c2ccc(N3CCOCC3)nn2)CC1`, for which the inhibition is 4.8% (inactive).

For the compound `CN(C)/N=C/c1cc([N+](=O)[O-])ccc1O`, the inhibition was 9.8% (inactive).

Regarding `COc1ccc2nc(N3CCC(O)CC3)c(C#N)cc2c1`, the inhibition is 51.2% (active).

Consider `Cc1ccc(NC(N)=S)cc1`, for which the inhibition was -4.6% (inactive).

For `Cc1ccc(-c2csc(/C(C#N)=C/Nc3ccccc3SC(F)(F)F)n2)cc1`, the inhibition is -3.6% (inactive).

On to `Cc1cc(C)c2ccc(C)[n+]([O-])c2c1O`, for which the inhibition was -26.8% (inactive).

As to `COc1ccc(Nc2n[nH]c(N)c2C(N)=O)cc1`, the inhibition was 1.4% (inactive).

For the compound `O=C1NC(Cc2ccccc2)C(=O)N1Cc1cc([N+](=O)[O-])cc2c1OCOC2` (configuration not stated), the inhibition was -4.9% (inactive).

Take `COc1ccc(NC(=S)NCCN2CCOCC2)cc1`: the inhibition was -3.1% (inactive).

As for `CCN(CC)CCNC(=O)C(C(=O)c1ccccc1)n1ccccc1=O` (configuration not stated), the inhibition is 1.8% (inactive).

Take `Cc1cccc(C)c1NC(=O)C(=O)c1cn(C)c2ccccc12`: the inhibition is -8.1% (inactive).

For the compound `CC12CN3CC(C)(CN(C1)C3c1ccc3ccccc3c1O)C2=O` (configuration not stated), the inhibition was 53.1% (active).

On to `COc1ccc2[nH]c(=O)c(CN(CCO)C(=O)NCc3ccccc3)cc2c1`, for which the inhibition was 3.9% (inactive).

`Cc1cccc(/N=C/c2c(O)ccc3oc4c(c23)CCCC4)n1`: the inhibition is 13.6% (inactive).

For `C=CCSc1nnc(NC(=O)c2cn(CC)c3nc(C)ccc3c2=O)s1`, the inhibition was -1.9% (inactive).

Consider `CC(C)(C)NC(=O)C(c1ccc(OCC(N)=O)cc1)N(C(=O)c1cccnc1)C1CC1` (configuration not stated), for which the inhibition was -7.4% (inactive).

In the case of `CCn1c2ccccc2c2cc(NC(=S)N3CCOCC3)ccc21`, the inhibition is 3% (inactive).

With `CC(C)=CC(=O)N1CCCc2ccccc21`, the inhibition was 10.1% (inactive).

Turning to `COc1ccc([N+](=O)[O-])cc1NC(=O)CC(C)c1ccccc1` (configuration not stated), the inhibition is 14.4% (inactive).

`CC1CCN(S(=O)(=O)Cc2ccccc2Cl)CC1`: the inhibition is 56.9% (active).

As for `CC1CCN(C(c2ccccc2)c2nnnn2C(C)(C)C)CC1` (configuration not stated), the inhibition was -19.6% (inactive).

In the case of `CCC12CN3CC(CC)(CN(C1)C3c1ccccc1Cl)C2O` (configuration not stated), the inhibition was 6.4% (inactive).

`O=C(NC1CC1)C1=C[C@H](c2csc3ccccc23)C[C@H](OCCCCO)O1`: the inhibition was 1.4% (inactive).

For `O=C(COC(=O)c1ccccc1)Nc1cc(Cl)ccc1Oc1ccccc1`, the inhibition was 0.2% (inactive).

Regarding `CCOC(=O)Cn1c2ccc(C)cc2c2nc(C)sc21`, the inhibition was 26.1% (inactive).

For `CCC(=O)NC(c1cccs1)c1cc([N+](=O)[O-])c2cccnc2c1O` (configuration not stated), the inhibition was 43.9% (inactive).

For the compound `C/C(=C\C(=O)Nc1cc(C)on1)c1ccccc1`, the inhibition was 15.6% (inactive).

Regarding `CCOC(=O)c1c(-c2ccsc2)csc1N`, the inhibition was 59.8% (active).

As to `CCOCC(=O)Nc1nnc(COCC)s1`, the inhibition is -1.8% (inactive).

Consider `CN(C)C(=O)C[n+]1cccc(/C=N/O)c1`, for which the inhibition was -5.5% (inactive).

Regarding `Oc1ccc(NC(=S)Nc2ccccc2)cc1`, the inhibition is 16.4% (inactive).

Regarding `O=C(Nc1cc(N2CCOCC2)ncn1)NC1(C(F)(F)F)Oc2ccccc2O1`, the inhibition is 7.9% (inactive).

For `CC(C)(C)C(=O)NC(Nc1cccc2cccnc12)C(Cl)(Cl)Cl` (configuration not stated), the inhibition was 60.1% (active).

In the case of `COc1ccc(NC(=O)CC2C(=O)N(CCc3ccccc3)C(=S)N2Cc2cccnc2)cc1` (configuration not stated), the inhibition was -8.8% (inactive).

In the case of `Cc1cccn2c(=O)c(C=Nc3ccccc3)c(NCc3ccco3)nc12`, the inhibition is -12.9% (inactive).

For `OCCN1CCN(Cc2cc(Cl)c3cccnc3c2O)CC1`, the inhibition is 48.3% (inactive).

Turning to `O=C(CN(C(=O)CNC(=O)c1cccs1)c1ccc2c(c1)OCCO2)NC1CCCC1`, the inhibition was 4.5% (inactive).

With `COc1ccc(NCc2cc3ccccc3[nH]c2=O)cc1`, the inhibition was 59.2% (active).

Take `S=C(NCc1ccc(Cl)c(Cl)c1)Nc1ccc2c(c1)OCO2`: the inhibition is 10.2% (inactive).

In the case of `COc1ccc(CCNC(=O)c2ccc(SC)cc2OC)cc1`, the inhibition was -1.4% (inactive).

Take `Cc1ccc(C2C(C#N)=C(N)Oc3c2sc2ccccc32)o1` (configuration not stated): the inhibition is 57.5% (active).

Take `Cn1c(C(=O)N2CCCc3ccccc32)cc2sccc21`: the inhibition was -3.3% (inactive).

In the case of `COc1ccc(CCNC2CC(=O)N(CCc3ccc(OC)c(OC)c3)C2=O)cc1OC` (configuration not stated), the inhibition is 1.6% (inactive).

Consider `COC(=O)c1ccc(COC(=O)CNC(=O)c2ccco2)cc1`, for which the inhibition is 1.5% (inactive).

Turning to `CCN(CC)C1=CC2=CC(=C(C#N)C#N)CCC2CC1` (configuration not stated), the inhibition is 50.6% (active).

In the case of `Cc1ccc(NC(=O)C(=O)NCCN2CCN(C(=S)Nc3ccccc3)CC2)cc1`, the inhibition was -0.2% (inactive).

For `CCOc1ccc(NC(=S)N(CCN2CCOCC2)Cc2cc3cc4c(cc3[nH]c2=O)OCO4)cc1`, the inhibition was 61.3% (active).

Regarding `O=C(C/C=N\OCc1ccc(Cl)cc1Cl)Nc1ccccc1`, the inhibition is 15.2% (inactive).

On to `Cc1ccc(CNC(=O)CCc2nc3ccccc3c(=O)[nH]2)cc1`, for which the inhibition is 2.2% (inactive).

Consider `NC(=O)c1cccc(N=Cc2cc(Cl)cc(Cl)c2O)c1`, for which the inhibition is 55.3% (active).

Turning to `CCn1c2ccccc2c2cc(NC(=O)N3CCOCC3)ccc21`, the inhibition was 20% (inactive).

As to `CCS(=O)(=O)c1ccc2oc(=O)c(/C=C(\O)c3ccc(Cl)cc3)nc2c1`, the inhibition was 17.4% (inactive).

For the compound `Cc1cc(C)c(S(=O)(=O)/N=C2/C=C(Sc3ncn[nH]3)C(=O)c3ccccc32)cc1C`, the inhibition was 90.3% (active).

With `CCOc1ccc(NC2CCN(C(C)=O)CC2)cc1`, the inhibition was 33.1% (inactive).

Regarding `O=C(C1CCCCN1S(=O)(=O)c1ccccc1)N1CCN(Cc2ccccc2)CC1` (configuration not stated), the inhibition is -3.3% (inactive).

As to `COc1ccc(C(=O)Oc2c(CN3CCOCC3)cc(Cl)c3cccnc23)cc1`, the inhibition is 22.5% (inactive).

On to `CCOC(=O)c1ccc(CN(Cc2ccc(C)cc2)S(=O)(=O)c2cccc([N+](=O)[O-])c2)cc1`, for which the inhibition is -10% (inactive).

In the case of `O=C(CCC1CCCC1)Nc1nnc(-c2ccc3c(c2)OCO3)s1`, the inhibition is 1.1% (inactive).

On to `O=C(Nc1nc(-c2cccs2)cs1)c1ccco1`, for which the inhibition was 12.4% (inactive).

`COc1cc(N=c2ssnc2Cl)cc(OC)c1`: the inhibition is 27.3% (inactive).

Take `Cc1ccc(S(=O)(=O)c2nc(-c3ccco3)oc2SCC(=O)NCC2CCCO2)cc1` (configuration not stated): the inhibition was 18.4% (inactive).

`Cc1cc(N)ccc1NC(=O)c1ccccc1`: the inhibition was 12.9% (inactive).

On to `Cc1cc(C)nc(SCCn2c(N3CCC(C)CC3)nc3c2c(=O)n(C)c(=O)n3C)n1`, for which the inhibition was 12.2% (inactive).

In the case of `CC(C)(C)NC(=O)CSc1nc(N)cc(=O)[nH]1`, the inhibition was 0.4% (inactive).

As for `O=C1CC(NCc2ccc3c(c2)OCO3)C(=O)N1CCc1ccccc1` (configuration not stated), the inhibition is 1% (inactive).

Regarding `CC(=O)N1CCCN(Cc2cn(-c3ccc(C)cc3)nc2-c2cccc(C)c2)CC1`, the inhibition was 9.1% (inactive).

Turning to `O=C(Nc1ccc2c(c1)OCO2)Nc1ccc2c(c1)OCO2`, the inhibition was 15.8% (inactive).

Turning to `COC(=O)c1ccc2c(c1)N(C)C(=O)CS2`, the inhibition was 6.4% (inactive).

Take `Cc1ccc(N=Cc2ccc(O)cc2O)cc1F`: the inhibition was 9.7% (inactive).

As to `CC1=CC(C)(C)Nc2ccc(OC(=O)c3ccco3)cc21`, the inhibition was 52% (active).

For `CCC(C)NC(=O)CO/N=C/c1ccc(C(=O)OC)cc1` (configuration not stated), the inhibition is 23.9% (inactive).

Turning to `COc1ccc(NC(=O)c2cc(OC)c(OC)c(OC)c2)cn1`, the inhibition is 8.4% (inactive).

In the case of `Clc1cccc(-c2nnc3sc(-c4ccc5c(c4)OCO5)nn23)c1`, the inhibition is 6% (inactive).

Consider `O=C(O)c1cc(Cl)c(Cl)cc1C(=O)Nc1cccc2ncccc12`, for which the inhibition was 54.8% (active).

Take `C=CCn1c(O)c(CN2CCCCC2)c(C)c(C#N)c1=O`: the inhibition is 70.2% (active).

As to `O=C(O)C1Sc2[nH]c(=O)sc2C2c3ccc(O)cc3OC(=O)C12` (configuration not stated), the inhibition is 55.1% (active).

As to `COc1cccc(C2CC(=O)NC3=C2C(=O)CCC3)c1` (configuration not stated), the inhibition is -0.9% (inactive).

Turning to `COc1ccc(/C=C(\C#N)c2nc3ccc(C)cc3[nH]2)cc1Oc1ccc(C(F)(F)F)cc1[N+](=O)[O-]`, the inhibition was 1.7% (inactive).

On to `CCOC(=O)N1CCN(c2c(NCC3CCN(Cc4cccc(C)c4)CC3)c(=O)c2=O)CC1`, for which the inhibition was 8.2% (inactive).
